Among the targets are RAB11A; RAD9A; RBM28; RBM38; RBM45; RBMX; RBMY1E; RDH8; RET; RGS9; RNPC3; RPL19; RPF2; ROPN1; RORB.
What all share (assay): pooled miR-30 sensor sort-seq; sequence = guide strand
What all share (settings): shRNA
Note: reference of the scale not given here.

TTGCTTCTGAGAAACAATGCGG: the sensor-assay potency score (higher = more potent) with RAB11A was -0.544.

For the sequence TGAATCAATAGCAGCGTCCAGT, the sensor-assay potency score (higher = more potent) in the experiment with RAD9A is -0.732. Take TTCTTCACCTTCGTCGTCTGAA: the sensor-assay potency score (higher = more potent) with RBM28 is -0.116.

TCGAAGTACTTCCTGAGCGAGG returned a sensor-assay potency score (higher = more potent) with RBM38 of -1.24.

Turning to TGGAAGTACAACATCTGTCTGG, the sensor-assay potency score (higher = more potent) in the experiment with RBM45 is -0.0344. Sequence TACAGGAGCTCTTCCTCCCATT yielded a sensor-assay potency score (higher = more potent) in the experiment with RBMX of -1.19. The sequence TAAAATACTGAACCACTCCATG gave a sensor-assay potency score (higher = more potent) with RBM45 of -0.914. Still for that read-out and setting: as for TTGAATAAGGATCTCGTTGAAC, the figure is -0.518. Sequence TTTCTTGTCTGCCAACCCGATC had a sensor-assay potency score (higher = more potent) in the experiment with RBMX of -1.65. In the case of TAAATTGTTGCTGACTTGGGTT, the sensor-assay potency score (higher = more potent) with RBM45 was 0.143. On to TACTGGTCATAGGTGGCCGGTG, for which the sensor-assay potency score (higher = more potent) with RBM38 is -1.24.

In the experiment with RBMX, TCCACTGCTACTGCGAACTGGT showed a sensor-assay potency score (higher = more potent) of -0.729. The same measure, in the same setting: under TATCCGTCACGTGAGCTGCTGT stands -0.783. In turn, TGGTACTGCACGAAAGTGGTGC registered a sensor-assay potency score (higher = more potent) in the experiment with RBM38 of -0.732. Still for that read-out and setting: as for ACGAAGATCTTGGTGAACGTGG, the figure is -1.06.

Consider TACTATAATAATCTTGTTCAGA, for which, in the experiment with RBM45, the sensor-assay potency score (higher = more potent) was -0.469. In the experiment with RBMY1E, TTCCACCATAGGACATCCGAGG registered a sensor-assay potency score (higher = more potent) of -1.61. With TATCGCTATATCCTCTTGATGG, in the experiment with RBMX, the sensor-assay potency score (higher = more potent) was -1. Still for that read-out and setting: under TATCTCTTCCACGTGATACAGG stands -1.23.

As for TAACTTGAGCTACCACATGCTT, the sensor-assay potency score (higher = more potent) with RBMY1E is -1.09. In the experiment with RBMX, TCGACTTCCACCATATCCGTCA yielded a sensor-assay potency score (higher = more potent) of -0.253. In the experiment with RBM45, TTTGAGGCAACTGTGATCCAGA came in with a sensor-assay potency score (higher = more potent) of -0.334. The same measure, in the same setting: under TTCATCTTCAACATCTCGGTGA stands 0.811. In the experiment with RBM38, TAAACAGTCCATTAACTTCTTG gave a sensor-assay potency score (higher = more potent) of -0.519. Same read-out and setting: as for TATGGGTACTGGTCATAGGTGG, the figure is -0.624. On the same count and under the same terms, as for TAGCTGTAGCCCACGAAGCTGG, the figure is -1.08.

In turn, TTTATTTTTAGGTTCAGCCAAG displayed a sensor-assay potency score (higher = more potent) with RBM45 of -0.905. In the experiment with RBM28, TTGAAAAAGTGACATAGCCAAA showed a sensor-assay potency score (higher = more potent) of -1.59. Turning to ATATCCACCGTCATCCATGTGT, the sensor-assay potency score (higher = more potent) with RBMX was -0.304. For TTGAGGTCTCGCATCACTCTAC, in the experiment with RBM28, the sensor-assay potency score (higher = more potent) was -0.147. AAACAGTCCATTAACTTCTTGC: in the experiment with RBM38, the sensor-assay potency score (higher = more potent) was found to be 0.128. In the experiment with RBM45, TATATCTTCTAATACGTCTAAA displayed a sensor-assay potency score (higher = more potent) of -0.714. In the case of AAGATCTTGGTGAACGTGGTGT, the sensor-assay potency score (higher = more potent) in the experiment with RBM38 came to 0.0778. Turning to TCTCTATCGCTATATCCTCTTG, in the experiment with RBMX, the sensor-assay potency score (higher = more potent) is -1.36. As for TATTACTATAATAATCTTGTTC, the sensor-assay potency score (higher = more potent) with RBM45 is -0.451. The same measure, in the same setting: under TTCTTCATCTTCAACATCTCGG stands 0.279. Sequence TTCGGGTCTTTGCAAGCCCTCT had a sensor-assay potency score (higher = more potent) in the experiment with RBM38 of -1.39. The same measure, in the same setting: as for TTGGTGAACGTGGTGTCCTTCT, the figure is -0.339; as for TTAACTTCTTGCTTTCAGGTTT, 0.295. In the experiment with RBMX, TAGTATCACGAGAACTTGGGTA yielded a sensor-assay potency score (higher = more potent) of -0.18. TCTATCGCTATATCCTCTTGAT showed a sensor-assay potency score (higher = more potent) in the experiment with RBMX of -0.479. In the experiment with RBMX, TACCACTTTCAAATGATGGTTT yielded a sensor-assay potency score (higher = more potent) of -0.141.

Consider TTGAAGGCCAAGGTTGAGGAGG, for which the sensor-assay potency score (higher = more potent) in the experiment with RDH8 was -0.704.

The sequence TCGTCGTACACGGTCACCGGGA yielded a sensor-assay potency score (higher = more potent) in the experiment with RET of -0.762. Same read-out and setting: under TTGTCTGGCCTCTCCATCCGGT stands -0.338. TATCTGTCTGCTTTGTTCCTCT gave a sensor-assay potency score (higher = more potent) with RGS9 of -0.0404. Still for that read-out and setting: as for TTGAGAATGAGATTCTTGGGGT, the figure is 0.816.

TTGGTCTAGCAGATCGAGCAAA came in with a sensor-assay potency score (higher = more potent) with RNPC3 of -1.03. Turning to TTGCGTGCTTCCTTGGTCTTAG, the sensor-assay potency score (higher = more potent) in the experiment with RPL19 was -0.319. As to AAGTCTTGATGATCTCCTCCTT, in the experiment with RPL19, the sensor-assay potency score (higher = more potent) worked out at 0.211.

TTACATCGAAATCATCGCCAGC: the sensor-assay potency score (higher = more potent) with RPF2 is -0.787. Turning to TCCACTTTGGCAATATACGTGT, in the experiment with ROPN1, the sensor-assay potency score (higher = more potent) was -0.784. Sequence TTAATTTCTTCATAGGTGTGGG gave a sensor-assay potency score (higher = more potent) with RORB of 0.03. Regarding TAATTTATAAAGGTCATCCGAT, the sensor-assay potency score (higher = more potent) in the experiment with RPF2 was -0.21. As for TATCTGTTTGATTCCAGTCATG, the sensor-assay potency score (higher = more potent) with RORB is -1.6. TTCTGAAGTACAATCATCTCTG showed a sensor-assay potency score (higher = more potent) with ROPN1 of 0.437. Same read-out and setting: as for ATCAGGGCCAATTACTTCCTGT, the figure is -0.778. In the experiment with RORB, ATCATTTTGACAGAGCTCCATG came in with a sensor-assay potency score (higher = more potent) of -1.14. On the same count and under the same terms, as for TATAACGGAGGAAACAGTGTAT, the figure is 0.0235. In the experiment with RORB, TTTAATTTCTTCATAGGTGTGG registered a sensor-assay potency score (higher = more potent) of 0.75.
